TDP1 cell noCPT – qHTS for Inhibitors of human tyrosyl-DNA phosphodiesterase 1 (TDP1): qHTS in cells in absence of CPT. actives 15% (n = 420,000). DT40 Tdp1-/- hTDP1 cells, no CPT, ATP luminescence, 48 h. Potency, µM (titrated, usually from 46.2 µM), for inactives: at the top dose activity change, negative = growth inhibition, actives largely listed as inhibitors; further: on the % scale 0 is the no-effect control and ±100 the full control effect; nearly all actives have a fitted effect of over 55% in size
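No-CPT arm: Tdp1-/-;hTDP1 DT40 cells (400/well) plus compounds, incubated ≥48 hr at 37 °C. Readout CellTiter-Glo luminescence.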
DT40 TDP1 CPT – qHTS for Inhibitors of human tyrosyl-DNA phosphodiesterase 1 (TDP1): qHTS in cells in presence of CPT; Potency, µM (series often up to 46.2 µM), for the others: at the highest dose activity change, negative = growth inhibition, hits mostly inhibitors; AID 686979, 2013; actives 12% (n = 420,000); chicken DT40 Tdp1-/-;hTDP1 cells + 20 nM CPT, ATP luminescence, 48 h; further: on the % scale 0 is the no-effect control and ±100 the full control effect; nearly all actives have a fitted effect of over 55% in size
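Chicken DT40 Tdp1-/- cells stably complemented with human TDP1 were seeded at 400 cells/well in medium containing 20 nM camptothecin, exposed to pin-transferred compounds, and grown at 37 °C for at least 48 hr. Viability was read as ATP luminescence.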
TDP1 inh – qHTS Assay for Inhibitors of Tyrosyl-DNA Phosphodiesterase (TDP1); recombinant TDP1, AlphaScreen DNA substrate cleavage; actives 0.28% (n = 350,000); Potency, µM (top dose mostly 130 µM), for inactives: at the highest dose activity change, negative = inhibition, hits mostly inhibitors; further: on the % scale 0 is the no-effect control and ±100 the full control effect; nearly all actives have a fitted effect of over 40% in size
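Compounds were preincubated with Tdp1 (1 nM final) for 15 min at room temperature before substrate (15 nM final) started a 5 min reaction; beads (10 ug/ml final) were then added for 10 min before AlphaScreen detection.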
ClpP mod – qHTS Assay for Activators of ClpP; Potency, µM (top dose mostly 57.5 µM), without a hit: at the top dose activity change, negative = active; purified B. subtilis ClpP, FRET peptide cleavage, 20 min; actives 1.9% (n = 340,000); ATP-dependent Clp protease proteolytic subunit (Bacillus subtilis (strain 168)), P80244; AID 651965, 2013; active means well fitted falling curve with a large enough effect; inconclusive means small, poorly fitted or top-dose-only effect; inactive means no such curve, though single readings can be large or run the other way; further: the source files actives as falling curves though it sought activators and does not explain the sign; nearly all actives have a fitted effect of over 65% in size
Target sequence (P80244 whole entry, looked up): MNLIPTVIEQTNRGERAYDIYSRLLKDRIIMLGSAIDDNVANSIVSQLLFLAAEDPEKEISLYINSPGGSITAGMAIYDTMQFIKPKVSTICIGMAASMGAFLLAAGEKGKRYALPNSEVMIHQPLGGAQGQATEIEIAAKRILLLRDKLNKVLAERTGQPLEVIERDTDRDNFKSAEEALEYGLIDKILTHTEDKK
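Purified B. subtilis ClpP, 10 microg/mL final in Tris/HCl pH8 with KCl, BSA, glycerol and Tween-20, cleaved an Abz/nitrotyrosine-quenched decapeptide. Fluorescence (ex 320, em 430) was read at 0 and 20 min at room temperature. Delta was normalized to 5.8 microM ADEP and DMSO/no-enzyme controls.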
The depositor's hits bear a star; ? = inconclusive; · = not tested or not shown; [ ] = another dose, or the depositor's remark. A selection: hits, their analogues and other compounds. The true share with any hit is near 17%. Unless noted, the call rests on the fitted dose curve; in most records, active means well fitted curve in the direction sought with a large enough effect; inconclusive means small, poorly fitted or top-dose-only effect, or another doubt; inactive means no such curve, though single readings can be large; an effect the other way counts as inactive or inconclusive. Potency means the concentration at half of the fitted maximal effect.

SMILES	TDP1 cell noCPT	DT40 TDP1 CPT	TDP1 inh	ClpP mod
O=S(=O)(c1ccc(NC(=S)NN=Cc2ccccc2O)cc1)N1CCCCC1	5.8µM*	4.6µM*	·	-9%
CCOC(=O)c1c(NC(=O)c2cc3n(n2)C(C(F)(F)F)CC(c2cccs2)N3)sc(C)c1C (stereo not drawn)	6.5µM*	5.2µM*	0%	0%
c1cnc2cc3c(cc2n1)[C@@H]1CNC[C@H]3C1	6%	2%	·	·
O=c1c(-c2cc(F)cc(F)c2)nc2cnc(N3CCNCC3)nc2n1Cc1cccs1	21µM*	?	·	·
CCOC(=O)c1c(C)sc2c1N(C(=O)CCl)c1cc(Cl)ccc1S2	4.1µM*	4.1µM*	5%	0%
COc1ccc(C2=CC3=C(Br)C(=O)C(C)(OC(=O)CCc4ccccc4)C(=O)C3=CO2)cc1 (stereo not drawn)	·	·	2%	·
COc1cccc(Oc2ccc(C(F)(F)F)cc2NC(=O)CCc2nc3ccccc3c(=O)[nH]2)c1	18µM*	16µM*	4%	-1%
CC(C)c1ccc(NC(=O)COC(=O)c2nn(C)c(=O)c3ccccc23)cc1	0%	-15%	0%	3%
CC1CCC2C(=O)N(c3ccc(C(=O)Oc4cccc5cccnc45)cc3)C(=O)C2C1 (stereo not drawn)	0.65µM*	0.73µM*	-5%	1%
CCc1ccc(NC(=O)CSc2nc3cc(C(=O)OC)ccc3c(=O)n2Cc2ccco2)cc1	10µM*	16µM*	-6%	-4%
CN(C)c1ccc(C=C2C(=O)c3ccccc3C2=O)cc1	-21%	-5%	·	1%
O[C@@](CCN1CCCC1)(c1ccccc1)C1CCCCC1	·	·	14%[21 µM]	·
O=C(CCN1C(=O)S/C(=C/c2ccc(Cl)cc2)C1=O)N1CCOCC1	16µM*	12µM*	0%	0%
COc1ccc(NC(=O)COc2nc3ccccc3nc2N2CCOCC2)c(OC)c1	-26%	-5%	3%	·
CCN1C(=O)[C@H]2[C@@H](c3ccc(-c4ccc(C(C)=O)cc4)cc3)N3CCCC[C@@]3(C(=O)OC)[C@H]2C1=O	12µM*	?	2%	1%
CCCN(CCC)CCNC(=O)c1cc2c(=O)n(C)c3ccccc3c2n1C	18µM*	?	4%	4%
CN1/C(=C\C(=O)c2cccnc2)C(C)(C)c2ccccc21	?	-64%	-2%	-2%
Cc1ccc(S(=O)(=O)N2[C@@H](c3ccc(Br)cc3)C(C(=O)O)=CC[C@H]2c2ccc(Cl)c(Cl)c2)cc1	-28%	-15%	-9%	2%
COc1ccc(N2CCN(C(=O)c3ccc(CSc4ccccc4)cc3)CC2)cc1	-26%	-8%	0%	0%
CCCNc1ncnc2nc[nH]c12	-15%	?	10%	0%
NC(=O)C[n+]1cccc(C(=O)Nc2ccccc2)c1	6%	1%	-4%	3%
O=C(Nc1nc2ccccc2n1CCN1CCOCC1)c1ccccc1	-25%	-29%	·	-1%
C[C@@H]1CN([C@H](C)CO)C(=O)c2cccc(NC(=O)c3ccncc3)c2O[C@@H]1CN(C)Cc1ccc(C(=O)O)cc1	0%	5%	4%	-4%
CCN1/C(=C/C=C/c2sc3ccccc3[n+]2CC)Sc2ccccc21	0.15µM*	0.18µM*	·	1%
O=S1(=O)N[C@H](Cc2ccccc2)COc2cccc(N3CCC[C@@H]3CO)c21	?	-5%	·	-4%
SMILES	TDP1 cell noCPT	DT40 TDP1 CPT	TDP1 inh	ClpP mod
O=C(CCc1ccccc1)c1nnc(-c2ccccc2)o1	?	4%	-6%	·
CC(=O)Nc1cccc(-c2ccnc3c2CC(C)(C(=O)NCC2CC2)O3)c1 (stereo not drawn)	2.9µM*	4.1µM*	·	-19%
N#Cc1ncc(-c2ccc3c(c2)OCCOCCOCCOCCO3)nc1C#N	4.6µM*	5.8µM*	3%	2%
COc1ccc(C2=C(C)C(=O)N(Cc3ccc(C(=O)Nc4ccc(C)c(C)c4)cc3)S2(=O)=O)cc1	?	-22%	7%	-21%
Cc1cc(-c2ccc(C)c(S(=O)(=O)N3CCN(c4ccc(F)cc4)CC3)c2)on1	?	-30%	7%	·
CC(C)(C)NC(=O)C(c1ccncc1)n1c(=O)c(-c2ccccc2)nc2ccccc21 (stereo not drawn)	-8%	-6%	·	4%
CCN(C(=O)COC(=O)c1c2c(nc3ccccc13)/C(=C/c1ccccc1)CC(C)C2)C1CCS(=O)(=O)C1 (stereo not drawn)	13µM*	?	5%	?
COc1ccc(-c2csc(CCN3N=C(C)CC3=O)n2)cc1	?	?	10%	·
CC(=O)c1c(NC(=O)c2ccccc2)[nH]c(-c2ccccc2)nc1=S	23µM*	?	1%	·
COc1cc(CNc2ncnc3c2ncn3[C@H]2CN(Cc3cccc4ccccc34)C[C@@H](CO)O2)cc(OC)c1OC	23µM*	18µM*	·	-1%
Cc1ccc(NC(=O)CS(=O)Cc2nc(-c3ccc(C)cc3)oc2C)cc1 (stereo not drawn)	21µM*	?	2%	-5%
CCCCSc1nc2ccc(Nc3nc(N4CCOCC4)nc(N4CCOCC4)n3)cc2s1	21µM*	?	-2%	?
CSc1ccccc1C(=O)NC1CCSc2ccccc21 (stereo not drawn)	?	?	2%	·
CCOC(=O)c1ccc(CN(Cc2ccc(F)cc2)S(=O)(=O)c2ccc(F)c(C(=O)Nc3cc(Cl)ccc3OC)c2)cc1	-2%	6%	8%	-20%
CCN(CC(=O)Nc1ccccc1C(F)(F)F)CC(=O)c1[nH]c(C)c(C(C)=O)c1C	16µM*	23µM*	·	-2%
COc1ccc(F)c(CN2CCC(CO)(Cc3cccc(C(F)(F)F)c3)CC2)c1	?	?	-3%	·
CCOc1ccc(S(=O)(=O)N(C(=O)c2ccco2)c2cc3sc(=O)oc3c3ccccc23)cc1	?	18µM*	11%	-4%
COc1ccc2[nH]cc(CCNC(=O)c3cnn(-c4ccccc4Cl)c3C3CCN(C(=O)OC(C)(C)C)CC3)c2c1	10µM*	13µM*	5%	-6%
COC(=O)CSC1=C(C#N)C(c2ccc3c(c2)OCO3)C2=C(CCCC2=O)N1 (stereo not drawn)	3%	-1%	2%	2%
O=C(c1ccc(COc2ccc(Cl)cc2)o1)N1CCN(Cc2ccc3c(c2)OCO3)CC1	11µM*	?	5%	0%
CC(=O)Nc1cccc(-c2csc(Nc3ccc(Cl)cn3)n2)c1	?	23µM*	5%	-10%
Cc1ccc(C(=O)N2CCN(Cc3ccc4c(c3)OCO4)CC2)o1	-8%	-5%	6%	-2%
COc1ccc(/C=C/C(=O)NCc2ccccn2)cc1	-1%	-12%	1%	25µM*
O=C(c1cc([N+](=O)[O-])cc([N+](=O)[O-])c1)N(Cc1nnc(-c2ccccc2Cl)o1)C1CC1	18µM*	?	6%	·
COc1ccc(-c2coc3c(C(=O)Nc4cccnc4)cccc23)c(C)c1	8.2µM*	18µM*	·	-6%
COc1ccc(-c2ccc3c(c2)C2CC3CCN2S(=O)(=O)c2ccccc2C)cc1 (stereo not drawn)	16µM*	?	·	-4%
COc1cc(S(=O)(=O)n2cnc3ccccc32)ccc1Br	-9%	2%	·	0%
CCN1CCN(S(=O)(=O)c2cc(OC)ccc2OC)CC1	3%	1%	6%	0%

Screening results deposited in PubChem BioAssay by National Center for Advancing Translational Sciences (NCATS).
